Common to all, as to test: PBM binding z-score (relative to random genomic background probes); higher = stronger binding; sequences stand for … in GC…GCGATTGACAGCGTAGAATGAAGG
Test [1] relates to PPARg:RXRa DBDmut IVT, anti-RXR (DBD mutation: RXRa K156A/R161A, NR concentration 270 nM, RXRa partner concentration 90 nM). The procedure, abridged: (§1)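 Binding buffer was PBS pH 7.4 with 2% milk, 0.02% Triton X-100, 1 mM DTT, 0.2 mg/mL BSA and 0.4 mg/ml salmon testes DNA. In it, ligand-free nuclear receptor dimers were incubated 1 h on custom Agilent 4×180K protein-binding microarrays carrying double-stranded probes. Antibodies against each partner (one per run) detected binding, and z-scores were calculated against random background probes after regression normalization of scanned fluorescence.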

The subject of test [2] is PPARg:RXRa IVT, anti-PPARg (NR concentration 270 nM, RXRa partner concentration 90 nM). In outline: as §1
The subject of test [3] is PPARg DBDmut:RXRa IVT, anti-PPARg (DBD mutation: PPARg1 K132A/R137A, NR concentration 270 nM, RXRa partner concentration 90 nM). The procedure, abridged:
as §1

Test [4] deals with PPARg DBDmut IVT, anti-PPARg (DBD mutation: PPARg1 K132A/R137A, NR concentration 270 nM). The procedure, abridged:
as §1

In test [5] the test system is PPARg homodimer (NR concentration 180 nM). The procedure, abridged: as §1
Test [6] has as its system PXR:RXRa (NR concentration 270 nM, RXRa partner concentration 90 nM). In outline: as §1
Test [7] concerns PXR homodimer (NR concentration 270 nM). In outline: as §1
Test [8] deals with RARa:RXR (NR concentration 270 nM, RXRa partner concentration 90 nM). In outline:
as §1

In test [9] the test system is RARa homodimer (NR concentration 270 nM). The procedure, abridged:
as §1

In test [10] the test system is RARb:RXRa (NR concentration 270 nM, RXRa partner concentration 90 nM). In outline: as §1
Test [11] relates to RARb homodimer (NR concentration 270 nM). The procedure, abridged:
as §1

In test [12] the test system is RARg:RXRa (NR concentration 270 nM, RXRa partner concentration 90 nM). In outline:
as §1

The subject of test [13] is RARg homodimer (NR concentration 270 nM). In outline: as §1
The subject of test [14] is RXRa DBDmut IVT, anti-RXR (DBD mutation: RXRa K156A/R161A, NR concentration 90 nM). The procedure, abridged: as §1
Test [15] has as its system RXRa homodimer (NR concentration 180 nM). The procedure, abridged: as §1
The test system of test [16] is THRa:RXRa (NR concentration 90 nM, RXRa partner concentration 90 nM). In outline:
as §1

The subject of test [17] is THRa homodimer (NR concentration 90 nM). In outline:
as §1

Test [18] relates to VDR homodimer (NR concentration 270 nM). The procedure, abridged: as §1

For GCAGACAGGTGAAACGCAGGTAACTCATGGTGGC, the PBM binding z-score was 1.08 in test [1]; 0.828 in test [2]; -0.609 in test [3]; -0.755 in test [4]; -0.331 in test [5]; -0.113 in test [6]. Moreover, the PBM binding z-score in test [7] is -0.622; in [8], 0.721; in [9], -0.93; in test [10] it was 0.653; in [11], 0.0324; in test [12], 0.941. In addition, the PBM binding z-score in test [13] was 0.44; in [14] it was -0.582; in test [15], 0.943; in test [16], 1; in test [17], -0.808; in test [18] it was -0.818.

For the sequence TCTGCTGGGTCAGTTGGTCAGCTAACGAGCTGCC, the PBM binding z-score in test [1] was 2.22; in test [2], 2.74; in test [3], 0.569; in test [4], -0.161; in test [5] it was -0.167; in [6] it was 0.0304. For the same sequence, the PBM binding z-score was -0.922 in test [7]; 0.33 in test [8]; -0.731 in test [9]; 3.19 in [10]; 2.12 in [11]; 2.77 in test [12]. For the same sequence, the PBM binding z-score was 2.99 in [13]; 0.212 in test [14]; 1.06 in test [15]; 0.669 in test [16]; -0.537 in test [17]; -0.562 in [18].

As for CCTGCTAGGTCATGGTCCGCTAATCTACAGTATG, the PBM binding z-score is 4.12 in test [1]; 3.6 in test [2]; -0.11 in [3]; -0.235 in [4]; 0.575 in test [5]; 1.29 in test [6]. The PBM binding z-score was -0.433 in [7]; 2.09 in test [8]; -0.439 in [9]; 3.88 in [10]; 2.55 in test [11]; 3.73 in test [12]. Also, the PBM binding z-score in test [13] is 4.05; in test [14], 1.74; in test [15] it was 2.66; in [16], 2.86; in test [17], 1.1; in [18], 0.414.

For GCGGCTGGGGCAAAGCAGGTTACCATAAGGTTGG, the PBM binding z-score in test [1] was 0.344; in [2], 0.597; in test [3], -2.01; in [4], -1.49; in test [5] it was -0.191; in test [6] it was 0.338. Further, the PBM binding z-score was -0.584 in test [7]; 0.776 in test [8]; -1.18 in [9]; 1.07 in test [10]; 1.19 in test [11]; 0.368 in [12]. The PBM binding z-score in test [13] was 0.921; in test [14], -0.596; in test [15], 0.116; in [16], 3.18; in test [17] it was 0.108; in test [18], -0.402.

Consider CGACAAAGTTCAACTAAGGTAACGTAAAGCACGC, for which the PBM binding z-score in test [1] came to 0.248; in test [2] it was 1.7; in test [3], 0.707; in [4] it was 1.21; in test [5], 2.54; in test [6] it was 5.16. For the same sequence, the PBM binding z-score in test [7] stood at 3.06; in [8], 3.51; in test [9], 0.942; in [10], 5.07; in [11] it was 4.21; in test [12], 5.63. The PBM binding z-score in test [13] worked out at 6.69; in [14], 4.18; in [15], 4.41; in test [16], 5.06; in test [17], 1.57; in test [18], 3.79.

Regarding ACAAACAGGTGATGAAGGTAACTCAGGCTATCAT, the PBM binding z-score in [1] turned out to be 1.05; in test [2], 1.01; in test [3], 0.711; in [4], 0.584; in test [5] it was 0.773; in test [6], 0.14. For the same sequence, the PBM binding z-score in [7] was determined as 0.394; in [8], 0.713; in test [9], 0.803; in test [10], 0.582; in [11] it was 0.731; in [12] it was 0.443. Further, the PBM binding z-score amounted to 0.626 in test [13]; 0.298 in [14]; 0.602 in [15]; 1.19 in [16]; 0.203 in test [17]; 0.203 in test [18].

Take ACAGACAGGTGAGTGAAGGTAACTCTGCTGGACG: the PBM binding z-score is 0.709 in test [1]; 0.604 in test [2]; 0.385 in [3]; 0.0284 in test [4]; -0.0621 in [5]; -0.18 in test [6]. For the same sequence, the PBM binding z-score in test [7] was -0.457; in test [8], 0.173; in test [9], -0.76; in test [10], 0.594; in test [11] it was 0.091; in test [12] it was 0.24. Moreover, the PBM binding z-score was 0.455 in test [13]; -0.298 in test [14]; 0.622 in test [15]; 1.52 in test [16]; -0.492 in test [17]; -0.195 in test [18].

The values are drawn from the supplement of paper PMC6555819.
